Measurements taken from PubChem BioAssay (NCI).
Compounds without any hit were thinned out: in the full panel of roughly 79,000, 15% have a hit. Values without a mark were called inactive. Calls of active or inactive are those of the source. Rule as the data show it: active = growth inhibition above about 70%; inactive = the rest.

Legend:
[1] = NCI Yeast Anticancer Drug Screen. Data for the rad14 strain (AID 159);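 also: 0% = growth of vehicle-treated control cultures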; settings: S. cerevisiae rad14 strain growth inhibition; at 100.0 µM; hits give high values
Method in brief: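 Compound-treated yeast with a defined DNA-repair lesion; growth inhibition normalised to vehicle-treated cultures.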

[2] = NCI Yeast Anticancer Drug Screen. Data for the CLN2oe strain (AID 163);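 also: 0% = growth of vehicle-only control cultures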; settings: S. cerevisiae CLN2oe strain, hits give high values
Method in brief: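 Growth of a genetically modified yeast strain is measured after compound exposure and compared with cultures given vehicle alone.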

[3] = NCI Yeast Anticancer Drug Screen. Data for the cln2 rad14 strain (AID 165);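 also: 0% = growth equal to vehicle treated cultures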; settings: S. cerevisiae cln2 rad14 strain, hits give high values
Method in brief: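 Compounds are applied to the cln2 rad14 yeast strain, and growth is then compared with that of vehicle-treated cultures to give inhibition.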

[4] = NCI Yeast Anticancer Drug Screen. Data for the bub3 strain (AID 167); settings: S. cerevisiae bub3 mutant strain, hits give high values
Method in brief: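 Growth of a checkpoint-deficient yeast mutant is measured after compound exposure. Values represent inhibition relative to vehicle.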

[5] = NCI Yeast Anticancer Drug Screen. Data for the wt2 strain (AID 169);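 also: 0% = growth of vehicle-treated yeast cultures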; settings: S. cerevisiae wt2 strain growth inhibition, hits give high values
Method in brief: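 This strain belongs to a panel of yeast strains with defined genetic alterations in DNA damage repair or cell cycle control. Compounds are applied, and growth inhibition is measured against vehicle-treated cultures.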

[6] = NCI Yeast Anticancer Drug Screen. Data for the mlh1 strain (AID 171);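 also: 0% = growth of vehicle-treated control cultures of the same strain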; settings: S. cerevisiae mlh1 strain growth inhibition, hits give high values
Method in brief: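 Growth of the mutant yeast strain after compound exposure, expressed as inhibition relative to vehicle-only controls.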

[7] = NCI Yeast Anticancer Drug Screen. Data for the sgs1 strain (AID 173);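 also: 0% = growth of vehicle-only control cultures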; settings: S. cerevisiae sgs1 mutant, hits give high values
Method in brief: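 Growth of a yeast strain bearing a defined genetic alteration is measured after compound treatment. Inhibition is expressed relative to vehicle-only controls.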

[8] = NCI Yeast Anticancer Drug Screen. Data for the mlh1 rad18 strain (AID 175); settings: S. cerevisiae mlh1 rad18 strain growth inhibition, hits give high values
Method in brief: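 Read-out is yeast growth inhibition, calculated against vehicle-only controls. The compound was applied to a strain engineered with DNA damage repair alterations.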

[9] = NCI Yeast Anticancer Drug Screen. Data for the rad18 strain (AID 177); settings: S. cerevisiae rad18 mutant growth inhibition, hits give high values
Method in brief: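 Growth of the mutant yeast strain after compound exposure, normalised to vehicle-only cultures.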

[10] = at 5.0 µM (retest, dose inferred, filed as 0.5)
[11] = at 50.0 µM (retest, dose inferred, filed as 5.0)

O=[N+]([O-])c1ccc([N+]2=NC(c3ccccc3)=NN(c3ccccc3)C2)cc1
growth inhibition [1]: 93% (active) | growth inhibition ([2]; at 1.2 µM): -5% | growth inhibition ([2]; at 3.7 µM): -3% | growth inhibition ([2]; at 11.0 µM): -2% | growth inhibition ([2]; at 33.0 µM): 2% | growth inhibition ([2]; at 100.0 µM): 40% | growth inhibition [3, 10]: 9% | growth inhibition [3, 11]: 20% | growth inhibition ([3]; at 50.0 µM): 21.4% | growth inhibition ([4]; at 1.2 µM): -2% | growth inhibition ([4]; at 3.7 µM): 0% | growth inhibition [4, 10]: 10% | growth inhibition ([4]; at 11.0 µM): 12% | growth inhibition ([4]; at 33.0 µM): 30% | growth inhibition [4, 11]: 91% (active) | growth inhibition ([4]; at 50.0 µM): 78% (active) | growth inhibition ([4]; at 100.0 µM): 87% (active) | growth inhibition ([5]; at 1.2 µM): 0% | growth inhibition ([5]; at 3.7 µM): 2% | growth inhibition ([5]; at 11.0 µM): 1% | growth inhibition ([5]; at 33.0 µM): 11% | growth inhibition ([5]; at 100.0 µM): 95% (active) | growth inhibition ([6]; at 1.2 µM): 1% | growth inhibition ([6]; at 3.7 µM): 4% | growth inhibition ([6]; at 11.0 µM): 6% | growth inhibition ([6]; at 33.0 µM): 19% | growth inhibition ([6]; at 100.0 µM): 93% (active) | growth inhibition ([7]; at 1.2 µM): 0% | growth inhibition ([7]; at 3.7 µM): 1% | growth inhibition ([7]; at 11.0 µM): 2% | growth inhibition ([7]; at 33.0 µM): 28% | growth inhibition ([7]; at 100.0 µM): 91% (active) | growth inhibition [8, 10]: -2% | growth inhibition [8, 11]: 48% | growth inhibition ([8]; at 50.0 µM): 80.5% (active) | growth inhibition ([9]; at 1.2 µM): 3% | growth inhibition ([9]; at 3.7 µM): 4% | growth inhibition ([9]; at 11.0 µM): 2% | growth inhibition ([9]; at 33.0 µM): 11% | growth inhibition ([9]; at 100.0 µM): 70% (active)
